# Values without a mark were called inactive. Results filed as inconclusive are left out. Where a call stands in place of a potency, no number is given. The source made the active and inactive calls. Calls follow the shape of the dose curve; as a rule, active = well fitted curve in the direction sought with a large enough effect; inconclusive = small, poorly fitted or top-dose-only effect, or another doubt; inactive = no such curve, though single readings can be large; an effect the other way counts as inactive or inconclusive.
# Key:
# [1] = molecular target: Luciferin 4-monooxygenase (Photinus pyralis) (UniProt P08659); test: Primary firefly luciferase (FLuc) qHTS assay for identification of artifact compounds. (AID 1845220); also: nearly all actives have a fitted effect of over 60% in size; also: potency is read from the fitted curve at half-maximal effect; as to activity change, negative = inhibition: series mostly up to about 54 µM
# How it was run: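 Titrated compounds were incubated 15 min at RT, protected from light, with luciferin and ATP at 10 uM; reaction started with 10 nM FLuc, luminescence imaged at 5 min, and concentration-response fitted by Hill equation.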
# [2] = Primary fluorescence-based thiol-reactive (MSTI) qHTS assay for identification of artifact compounds. (AID 1845221); also: nearly all actives have a fitted effect of over 65% in size; also: potency is read from the fitted curve at half-maximal effect;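 as to activity change, negative = thiol reactive: series mostly up to about 54 µM; thiol-reactive compounds lower the probe fluorescence signal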
# How it was run: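 Probe: MSTI 4 uM, PBS pH 7.4, 2% DMSO. Incubation 1 h, RT, light-protected. Readout fluorescence 525/598 nm.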
# [3] = system: Nanoluciferase (engineered Oplophorus gracilirostris luciferase); test: Primary Nanoluciferase (NLuc) qHTS assay for identification of artifact compounds. (AID 1845222);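 also: NLuc secreted into diluted conditioned medium of S16 cells; series mostly up to about 54 µM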
# How it was run: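 qHTS format, against NLuc in S16 cell-conditioned medium. Nano-Glo substrate 1:100 was added after 15 min at room temperature. Luminescence was taken after a further 5 min.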
# [4] = Primary redox qHTS assay for identification of artifact compounds. (AID 1845223)
# How it was run: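 Redox-cycling detection via DTT (250 uM final) oxidation coupled to Amplex Red (25 uM)/HRP (250 mU/mL) in HBSS. 15 min preincubation plus 30 min after DTT, room temperature. Ex/Em 525/598 nm; 4-parameter Hill fit against DMSO and 10 uM DA3003.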
# [5] = Quantitative High-Throughput drug screen in 47 multiple myeloma cell lines against the NCATS MIPE library collection: FR4_PLB cell viability assay (AID 1918924; also: nearly all actives have a fitted effect of over 35% in size; also: potency is read from the fitted curve at half-maximal effect)
# How it was run: (§1)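 Steps: seed 500 cells per well; pin-transfer MIPE 4.0 library; incubate 48 h at 37C, 5% CO2, humidified; add CellTiter-Glo, 5 min room temperature; read luminescence.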
# [6] = Quantitative High-Throughput drug screen in 47 multiple myeloma cell lines against the NCATS MIPE library collection: Delta47_JCRB cell viability assay (AID 1918925; also: nearly all actives have a fitted effect of over 45% in size; also: potency is read from the fitted curve at half-maximal effect)
# How it was run: (§2)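 Myeloma cell lines, 500 cells per well, exposed to MIPE 4.0 library compounds for 48 h at 37C, 5% CO2. Viability from ATP by CellTiter-Glo luminescence; normalised to DMSO (100%) and media-only (0%) wells.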
# [7] = Quantitative High-Throughput drug screen in 47 multiple myeloma cell lines against the NCATS MIPE library collection: EJM_DSMZ cell viability assay (AID 1918926; also: nearly all actives have a fitted effect of over 30% in size; also: potency is read from the fitted curve at half-maximal effect)
# How it was run: as §2
# [8] = Quantitative High-Throughput drug screen in 47 multiple myeloma cell lines against the NCATS MIPE library collection: ARP1_JJKsccF8 cell viability assay (AID 1918928; also: nearly all actives have a fitted effect of over 40% in size; also: potency is read from the fitted curve at half-maximal effect)
# How it was run: (§3)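 CellTiter-Glo luminescence after 48 h exposure gives viability, scaled between DMSO-only (100%) and media-only (0%) controls. Library compounds are pinned onto 500 myeloma cells per well, incubated at 37C with 5% CO2.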
# [9] = Quantitative High-Throughput drug screen in 47 multiple myeloma cell lines against the NCATS MIPE library collection: Karpas620_DSMZ cell viability assay (AID 1918959); also: nearly all actives have a fitted effect of over 30% in size; also: potency is read from the fitted curve at half-maximal effect
# How it was run: as §1
# [10] = Quantitative High-Throughput drug screen in 47 multiple myeloma cell lines against the NCATS MIPE library collection: KMM1_JCRB cell viability assay (AID 1918960); also: nearly all actives have a fitted effect of over 30% in size; also: potency is read from the fitted curve at half-maximal effect
# How it was run: as §3
# [11] = Quantitative High-Throughput drug screen in 47 multiple myeloma cell lines against the NCATS MIPE library collection: JIM3_ECACC cell viability assay (AID 1918963; also: nearly all actives have a fitted effect of over 35% in size; also: potency is read from the fitted curve at half-maximal effect)
# How it was run: as §1
# [12] = Quantitative High-Throughput drug screen in 47 multiple myeloma cell lines against the NCATS MIPE library collection: JIM1_ECACC cell viability assay (AID 1918964; also: potency is read from the fitted curve at half-maximal effect)
# How it was run: as §2
# [13] = Quantitative High-Throughput drug screen in 47 multiple myeloma cell lines against the NCATS MIPE library collection: JJN3_DSMZ cell viability assay (AID 1918966; also: nearly all actives have a fitted effect of over 50% in size; also: potency is read from the fitted curve at half-maximal effect)
# How it was run: as §2
# [14] = Quantitative High-Throughput drug screen in 47 multiple myeloma cell lines against the NCATS MIPE library collection: H1112_PLB cell viability assay (AID 1918967; also: nearly all actives have a fitted effect of over 30% in size; also: potency is read from the fitted curve at half-maximal effect)
# How it was run: as §2
# [15] = Quantitative High-Throughput drug screen in 47 multiple myeloma cell lines against the NCATS MIPE library collection: AMO1_DSMZ cell viability assay (AID 1918927; also: nearly all actives have a fitted effect of over 30% in size; also: potency is read from the fitted curve at half-maximal effect)
# How it was run: as §2
# [16] = Quantitative High-Throughput drug screen in 47 multiple myeloma cell lines against the NCATS MIPE library collection: ARD_JJKsccE7 cell viability assay (AID 1918929; also: potency is read from the fitted curve at half-maximal effect)
# How it was run: as §2
# [17] = Quantitative High-Throughput drug screen in 47 multiple myeloma cell lines against the NCATS MIPE library collection: KHM11_PLB cell viability assay (AID 1918962); also: nearly all actives have a fitted effect of over 35% in size; also: potency is read from the fitted curve at half-maximal effect
# How it was run: as §1
# [18] = Quantitative High-Throughput drug screen in 47 multiple myeloma cell lines against the NCATS MIPE library collection: INA6_PLB cell viability assay (AID 1918965; also: nearly all actives have a fitted effect of over 55% in size; also: potency is read from the fitted curve at half-maximal effect)
# How it was run: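 CellTiter-Glo luminescence (ATP) after 48 h compound exposure, 37C/5% CO2; 500 cells/well; MIPE 4.0 approved/investigational drugs pinned in; DMSO = 100%, media only = 0% viability.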
# [19] = Quantitative High-Throughput drug screen in 47 multiple myeloma cell lines against the NCATS MIPE library collection: Karpas25_ECACC cell viability assay (AID 1918968; also: nearly all actives have a fitted effect of over 35% in size; also: potency is read from the fitted curve at half-maximal effect)
# How it was run: as §2
# [20] = Quantitative High-Throughput drug screen in 47 multiple myeloma cell lines against the NCATS MIPE library collection: KMS27_JCRB cell viability assay (AID 1918970); also: nearly all actives have a fitted effect of over 30% in size; also: potency is read from the fitted curve at half-maximal effect
# How it was run: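 CellTiter-Glo luminescence after 48 h drug exposure at 37 °C; 500 cells/well, 1536-well format, pin-tool compound addition; DMSO = 100%, media-only = 0% viability.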
structure (smiles),measurement,setting,value
CCN(CCO)CCCC(C)Nc1ccnc2cc(Cl)ccc12 (configuration not stated),"activity change, negative = inhibition",[1],-0.741% [at 6.45 µM]
same,"activity change, negative = thiol reactive",[2],-3.32% [at 6.41 µM]
same,"activity, negative = inhibition",[3],-2.86% [at 6.45 µM]
same,redox activity (% of DA3003),[4],-6.64% [at 6.41 µM]
same,Potency,[5],inactive
same,Potency,[6],inactive
same,Potency,[7],inactive
same,Potency,[8],inactive
same,Potency,[9],inactive
same,Potency,[10],inactive
same,Potency,[11],inactive
same,Potency,[12],inactive
same,Potency,[13],inactive
same,Potency,[14],inactive
Nc1cc(C(Cl)=C(Cl)Cl)c(S(N)(=O)=O)cc1S(N)(=O)=O,Potency,[5],inactive
same,Potency,[6],inactive
same,Potency,[7],inactive
same,Potency,[15],inactive
same,Potency,[8],inactive
same,Potency,[16],inactive
same,Potency,[9],inactive
same,Potency,[10],inactive
same,Potency,[17],inactive
same,Potency,[11],inactive
same,Potency,[12],inactive
same,Potency,[18],inactive
same,Potency,[14],inactive
same,Potency,[19],inactive
Cc1nc(Nc2ncc(C(=O)Nc3c(C)cccc3Cl)s2)cc(N2CCN(CCO)CC2)n1,Potency,[1],inactive
same,Potency,[2],inactive
same,outcome,[3],inactive
same,outcome,[4],inactive
same,Potency,[15],2.64 µM (active)
same,Potency,[16],2.35 µM (active)
same,Potency,[9],16.6 µM (active)
same,Potency,[10],1.05 µM (active)
same,Potency,[18],0.0833 µM (active)
same,Potency,[13],3.32 µM (active)
same,Potency,[19],0.332 µM (active)
same,Potency,[20],10.5 µM (active)
CC(C)c1nc(CN(C)C(=O)N[C@H](C(=O)N[C@@H](Cc2ccccc2)C[C@H](O)[C@H](Cc2ccccc2)NC(=O)OCc2cncs2)C(C)C)cs1,Potency,[1],inactive
same,Potency,[2],inactive
same,outcome,[3],inactive
same,Potency,[5],11.8 µM (active)
same,Potency,[7],inactive
same,Potency,[9],inactive
same,Potency,[10],inactive
same,Potency,[20],inactive
CN(C)CCCC1(c2ccc(F)cc2)OCc2cc(C#N)ccc21 (configuration not stated),Potency,[1],inactive
same,Potency,[2],inactive
same,outcome,[3],inactive
same,outcome,[4],inactive
same,Potency,[5],inactive
same,Potency,[15],inactive
same,Potency,[16],inactive
same,Potency,[9],inactive
same,Potency,[10],inactive
same,Potency,[17],inactive
same,Potency,[11],inactive
same,Potency,[14],8.33 µM (active)
same,Potency,[19],inactive
same,Potency,[20],inactive
Cc1ccc(Nc2nccc(N(C)c3ccc4c(C)n(C)nc4c3)n2)cc1S(N)(=O)=O,Potency,[1],inactive
same,Potency,[2],inactive
same,outcome,[3],inactive
same,outcome,[4],inactive
same,Potency,[5],20.9 µM (active)
same,Potency,[6],16.6 µM (active)
same,Potency,[7],14.8 µM (active)
same,Potency,[15],10.5 µM (active)
same,Potency,[10],14.8 µM (active)
same,Potency,[18],3.72 µM (active)
same,Potency,[13],20.9 µM (active)
same,Potency,[14],16.6 µM (active)
same,Potency,[19],16.6 µM (active)
Nc1ccc(S(N)(=O)=O)cc1,Potency,[5],inactive
same,Potency,[6],inactive
same,Potency,[7],inactive
same,Potency,[15],inactive
same,Potency,[8],inactive
same,Potency,[16],inactive
same,Potency,[9],inactive
same,Potency,[10],inactive
same,Potency,[11],inactive
same,Potency,[18],inactive
same,Potency,[13],inactive
same,Potency,[14],inactive
same,Potency,[19],inactive
COc1cc(Nc2c(C#N)cnc3cc(OCCCN4CCN(C)CC4)c(OC)cc23)c(Cl)cc1Cl,Potency,[1],inactive
same,Potency,[2],inactive
same,outcome,[3],inactive
same,outcome,[4],inactive
same,Potency,[5],23.5 µM (active)
same,Potency,[6],3.72 µM (active)
same,Potency,[7],23.5 µM (active)
same,Potency,[15],8.33 µM (active)
same,Potency,[8],18.7 µM (active)
same,Potency,[9],11.8 µM (active)
same,Potency,[17],5.26 µM (active)
same,Potency,[11],18.7 µM (active)
same,Potency,[18],0.418 µM (active)
same,Potency,[13],18.7 µM (active)
same,Potency,[14],9.35 µM (active)
same,Potency,[19],1.05 µM (active)
C=C(c1ccc(C(=O)O)cc1)c1cc2c(cc1C)C(C)(C)CCC2(C)C,Potency,[1],inactive
same,outcome,[3],inactive
same,outcome,[4],inactive
same,Potency,[7],inactive
same,Potency,[8],inactive
same,Potency,[9],inactive
same,Potency,[10],inactive
same,Potency,[13],inactive
same,Potency,[14],inactive
same,Potency,[19],14.8 µM (active)
same,Potency,[20],0.0418 µM (active)
OC(CN1CCN(c2cccc(Cl)c2)CC1)C(c1ccccc1)c1ccccc1 (configuration not stated),Potency,[1],inactive
same,Potency,[2],inactive
same,outcome,[3],inactive
same,outcome,[4],inactive
same,Potency,[5],inactive
same,Potency,[7],inactive
same,Potency,[16],inactive
same,Potency,[10],inactive
same,Potency,[11],inactive
O=C(NOCC1CC1)c1ccc(F)c(F)c1Nc1ccc(I)cc1Cl,Potency,[1],inactive
same,Potency,[2],inactive
same,outcome,[3],inactive
same,outcome,[4],inactive
same,Potency,[5],23.5 µM (active)
same,Potency,[6],20.9 µM (active)
same,Potency,[15],6.62 µM (active)
same,Potency,[9],0.372 µM (active)
same,Potency,[10],6.62 µM (active)
same,Potency,[17],0.0235 µM (active)
same,Potency,[11],6.62 µM (active)
same,Potency,[12],9.35 µM (active)
same,Potency,[18],9.35 µM (active)
same,Potency,[13],20.9 µM (active)
same,Potency,[19],11.8 µM (active)
Cc1nccn1CC1CCc2c(c3ccccc3n2C)C1=O (configuration not stated),Potency,[1],inactive
same,Potency,[2],inactive
same,outcome,[3],inactive
same,outcome,[4],inactive
same,Potency,[5],inactive
same,Potency,[7],inactive
same,Potency,[10],inactive
same,Potency,[13],inactive
Cc1ccc(NC(=O)c2ccc(CN3CCN(C)CC3)cc2)cc1Nc1nccc(-c2cccnc2)n1,Potency,[1],19 µM (active)
same,Potency,[2],inactive
same,outcome,[3],inactive
same,outcome,[4],inactive
same,Potency,[6],20.9 µM (active)
same,Potency,[18],16.6 µM (active)
same,Potency,[14],inactive
same,Potency,[19],23.5 µM (active)
COc1c(O)cc2c(c1O)[C@@H]1O[C@H](CO)[C@@H](O)[C@H](O)[C@H]1OC2=O,Potency,[1],inactive
same,Potency,[2],11.7 µM (active)
same,outcome,[3],inactive
same,outcome,[4],inactive
same,Potency,[5],inactive
same,Potency,[7],inactive
same,Potency,[15],inactive
same,Potency,[9],inactive
same,Potency,[10],inactive
same,Potency,[17],inactive
same,Potency,[11],inactive
same,Potency,[12],inactive
same,Potency,[14],inactive
O=C(O)c1cccc(-c2noc(-c3ccccc3F)n2)c1,Potency,[1],0.0067 µM (active)
same,Potency,[2],inactive
same,outcome,[4],inactive
same,Potency,[5],inactive
same,Potency,[6],inactive
same,Potency,[7],inactive
same,Potency,[15],inactive
same,Potency,[9],inactive
same,Potency,[10],inactive
same,Potency,[11],inactive
same,Potency,[12],inactive
same,Potency,[18],23.5 µM (active)
same,Potency,[14],inactive
Cc1cc(C2CCCCC2)n(O)c(=O)c1,Potency,[5],6.62 µM (active)
same,Potency,[6],6.62 µM (active)
same,Potency,[7],16.6 µM (active)
same,Potency,[15],7.43 µM (active)
same,Potency,[8],9.35 µM (active)
same,Potency,[16],9.35 µM (active)
same,Potency,[9],8.33 µM (active)
same,Potency,[10],9.35 µM (active)
same,Potency,[17],4.69 µM (active)
same,Potency,[11],8.33 µM (active)
same,Potency,[12],3.32 µM (active)
same,Potency,[18],6.62 µM (active)
same,Potency,[13],18.7 µM (active)
same,Potency,[14],13.2 µM (active)
same,Potency,[19],3.32 µM (active)
same,Potency,[20],5.26 µM (active)

# — PubChem BioAssay (NCATS)
